Source: PubChem BioAssay
M1 ag: activates human CHRM1 receptor. actives 0.33% (n = 360,000). activation, % at 3 µM. P11229. CHO-K1 hM1, Fluo-8 calcium fluorescence, agonist mode; 0% DMSO, 100% acetylcholine EC100;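 active = activation above the run's mean compound activation plus 3 SD, cut at about 16% in these data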;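 note: peak over basal fluorescence ratio within a 140 s kinetic read after compound addition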
Target sequence (P11229 whole entry, looked up): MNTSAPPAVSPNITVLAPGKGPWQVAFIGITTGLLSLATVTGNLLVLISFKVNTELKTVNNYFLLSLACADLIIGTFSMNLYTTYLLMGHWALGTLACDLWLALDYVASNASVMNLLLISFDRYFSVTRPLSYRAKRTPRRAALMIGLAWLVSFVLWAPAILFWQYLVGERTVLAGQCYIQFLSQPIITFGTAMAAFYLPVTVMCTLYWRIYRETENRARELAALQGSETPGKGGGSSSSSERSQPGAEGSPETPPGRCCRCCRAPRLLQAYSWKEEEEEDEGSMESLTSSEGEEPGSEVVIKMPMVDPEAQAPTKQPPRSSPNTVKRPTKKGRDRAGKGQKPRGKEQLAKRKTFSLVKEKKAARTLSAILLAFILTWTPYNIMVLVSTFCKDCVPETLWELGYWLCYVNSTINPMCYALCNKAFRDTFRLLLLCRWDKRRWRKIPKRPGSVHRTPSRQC
CHO-K1 Ca antag: M1 antagonist counterscreen hit in parental CHO-K1 cells | actives 0.6% (n = 360,000) | AID 602250 | ATP-induced calcium, Fluo-8 fluorescence | inhibition, % at 3 µM;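 active = inhibition above a per-plate cutoff, the plate's mean sample inhibition plus 3 SD, cut at about 24% in these data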
M1 antag: blocks human M1 muscarinic receptor; P11229; CHO-K1 hM1, Fluo-8 calcium fluorescence, ACh EC80 antagonist; inhibition, % at 3 µM; actives 1.3% (n = 360,000); AID 588852;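 active = percent inhibition above its own plate's cutoff, namely the mean of that plate's compound wells plus 3 SD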;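 note: peak over basal fluorescence ratio during 140 s after agonist addition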
M1 ag parental: counter-screen for M1 agonists: effect in parental CHO-K1 cells. actives 0.48% (n = 360,000). AID 602248. activation, % at 3 µM. Fluo-8 calcium fluorescence; scaled to maximal ATP response, vehicle zero; in the data active = activation above about 15%;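 note: untransfected CHO-K1 host cells lacking M1 receptor as counterscreen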
CHO-K1 Ca PAM: M1 PAM counterscreen hit in parental CHO-K1 cells. AID 602247. actives 0.02% (n = 360,000). activation, % at 3 µM. ATP EC20, Fluo-8 calcium fluorescence; 0% at ATP EC20, 100% at ATP max;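 active = activation above the run cutoff, the mean activation of all test compounds plus 3 SD, cut at about 40% in these data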;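 note: peak over basal fluorescence ratio in a 140 s read after ATP addition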
CHRM1 PAM: potentiates human M1 receptor response to acetylcholine; activation, % at 3 µM; CHO-K1 hM1, Fluo-8 calcium fluorescence, ACh EC20; 0% = ACh EC20, 100% = maximal ACh; P11229; AID 588819; actives 0.088% (n = 360,000); in the data active = activation above about 19%, passing the limit was not always enough
Large screens that a line does not name were inactive. Only some compounds are listed: those with a hit (about 2.3% of all), similar ones and a draw of the others.

Cc1ccccc1NC(=O)COc1coc(CN2CCCc3ccccc32)cc1=O	CHRM1 PAM 26.3
COc1ccc(N(CC(=O)N2c3ccccc3CC2C)S(=O)(=O)c2c(C)nn(C)c2C)cc1 (stereo not drawn)	M1 antag 28
Cc1ccn(CC(=O)N2CCCC(N3CCN(c4cccc(C(F)(F)F)c4)CC3)C2)n1 (stereo not drawn)	none
O=C(NCc1ccc2c(c1)OCO2)C(=O)NCC1OCCCN1S(=O)(=O)c1ccccc1 (stereo not drawn)	none
Cc1cc(=O)[nH]c(-c2ccccc2OC(F)(F)F)n1	M1 ag parental 18
COc1ccc(NC(=O)COc2coc(CN3CCc4ccccc4C3)cc2=O)cc1	none
O=C(COC(=O)c1ccc(F)c(S(=O)(=O)N2CCOCC2)c1)NCCc1ccccc1	CHRM1 PAM 27.2
O=C(Nc1cccc(OC(F)(F)F)c1)[C@@H]1O[C@H](CO)[C@H](O)[C@H](O)[C@H]1O	none
CCCCN(C(=O)C1CCC1)c1c(N)n(CCC)c(=O)[nH]c1=O	none
CCn1cc(C(=O)NC2CCCc3c2cnn3-c2cccc(C)c2C)cn1 (stereo not drawn)	CHO-K1 Ca antag 25, M1 antag 31
CC(C)n1nc(C(=O)Nc2cccc(S(=O)(=O)N3CCOCC3)c2)c2ccccc2c1=O	none
COc1cccc(NC(=O)Nc2cccs2)c1	none
CC(=O)N1CCN(C(=O)c2cccc(S(=O)(=O)Nc3c(C)n(C)n(-c4ccccc4)c3=O)c2)CC1	none
Cn1nc(C(=O)NCc2ccccc2)c2c1-c1ccccc1S(=O)(=O)C2	none
Cc1cc(C)c(C#N)c(SCc2ccccc2[N+](=O)[O-])n1	none
CCOC(=O)C1=CN(Cc2ccco2)S(=O)(=O)NC1c1ccc(Br)cc1F (stereo not drawn)	none
O=C(Cc1ccc(Cl)cc1)Nc1ccccc1Sc1ccccc1	none
Cc1nc2ccc(NC(=S)NC3CC3)cc2nc1C	CHO-K1 Ca antag 27
Cc1ccccc1C(=O)OC1CCN(C)CC1	M1 antag 35
CCOC(=O)C1=C[C@@H](C(C)(C)C)N(S(=O)(=O)c2ccc(C)cc2)[C@H]1c1ccccc1Cl	CHO-K1 Ca antag 24.2
CC1(C(=O)O)CCC(C(=O)Nc2cccc(F)c2)C1(C)C (stereo not drawn)	none
CC(=O)N/C(=C\c1ccccc1)C(=O)OCC(=O)N(C)C1CCS(=O)(=O)C1 (stereo not drawn)	none
Cc1nnc2n(c1=O)C(CS(=O)(=O)c1ccc3ccccc3c1)CS2 (stereo not drawn)	M1 ag parental 15.2
O=C(NC(=S)Nc1ccc2[nH]c(=O)[nH]c2c1)c1ccccc1[N+](=O)[O-]	none
N#Cc1c(N2CCN(c3ccc(F)cc3)CC2)nc(N)c2c(N)nc3c(c12)CC(=O)N3C1CC1	M1 antag 31
CCOc1ccccc1NC(=O)CC1(CC(=O)N2CCOCC2)CCCC1	none
NC(=O)CSc1nnnn1CC(CC(=O)O)c1ccccc1 (stereo not drawn)	CHO-K1 Ca antag 24.8
Cc1ccnc(SCCn2c(N3CCOCC3)nc3c2c(=O)[nH]c(=O)n3C)n1	none
O=C(Nc1ccccc1)Nc1cc(Cl)cc(Cl)c1	CHO-K1 Ca antag 24
CCOc1ccccc1NC(=O)CCSc1nc2n[nH]c(C)c2c(=N)n1-c1ccccc1Cl	M1 antag 34.0
CCCCCCCOC(=O)C[N+](C)(C)CCOC1CC2CCC1(C)C2(C)C (stereo not drawn)	M1 ag parental 26.8
COc1ccc(NC(=O)C2CCN(C(=O)c3ccccc3)CC2)c(OC)c1	M1 antag 61
Cc1c(CCOC(=O)C23CC4CC(CC(C)(C4)C2)C3)sc[n+]1Cc1ccccc1	M1 antag 100
C=C1CC(C(=O)N/N=C/c2ccc(O)cc2)C1	CHO-K1 Ca antag 25
COc1cc(-c2noc(C)c2-c2ccc3[nH]ccc3c2)cc(OC)c1OC	none
CCN1/C(=C/c2ccc3ccccc3[n+]2CCCS(=O)(=O)[O-])C=Cc2cc(C)ccc21	none
CCCCc1c(O)nc(SCC(=O)Nc2ccc(OC)cc2)n(-c2ccc(C)c(C)c2)c1=O	none
COC(=O)C(/C=N/OCc1ccc([N+](=O)[O-])cc1)NC(=O)c1cccc(Cl)c1 (stereo not drawn)	M1 ag 25
CNC(C)C(=O)NC(C(=O)NC(C)C(=O)Nc1cccc2ccccc12)C(C)C (stereo not drawn)	none
Cn1ncc(Cl)c1C(=O)NNC(=O)Nc1cccc2ccccc12	none
